From PubChem BioAssay (NCI) come the findings set out here.

The panel holds about 83,000 compounds, 20% with a hit somewhere; the sample as a whole holds those more often.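 96-well plates, one dose, 48 hours. Percent growth reported; active if below 10.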 Values without a mark were called inactive. Activity calls are given as the source filed them.

This assay relates to PC-3 prostate. Put plainly: NCI-60 one-dose screen, 48 h (100 = growth as untreated, 0 = no growth, -100 = all killed). Conditions: 10 µM unless noted.
With `NC(=O)c1c(NC(=O)c2ccc(Cl)cc2)sc2c1CCC(=O)C2`, the growth was 15.5%.
To `COc1ccc(/C(C)=C(\c2ccc(OCCN3CCCCCC3)cc2)c2ccc(OC(=O)c3ccccc3)cc2)cc1` belongs 39.6%; to `Clc1ccc(-c2cn3ccsc3n2)c(Cl)c1Cl`, 93.5%.
Take `COc1ccc(Cl)cc1Nc1nc(C(F)(F)F)ccc1C(=O)N/N=C/c1ccccc1Cl`: the growth was 5.53% (active).
To `Cc1cc(C)cc(Nc2ccc([N+](=O)[O-])c(NCCN3CCOCC3)n2)c1` belongs 17.2%; to `C=CCn1c(SCC(=O)Nc2ccc(C(=O)/C=C/c3cc(OC)c(OC)c(OC)c3)cc2)nnc1-c1cc(-c2ccc(OC)cc2)nc2ccccc12`, 80%; to `C#CCOc1cccc(-c2ncc3cc(NC(=O)CCl)ccc3n2)c1`, 11.7%.
To `Cn1cc(-c2nn3cc(-c4ccccc4)nc3s2)c2ccccc21` belongs 75.9%; to `Cc1cc2nc3c4ccccc4n(CCN(C)C)c3nc2cc1C`, 12.9%; to `CCC(C)Nc1ccc(NC(C)CC)cc1` (centres undefined), 80.7%.
To `O=C(CCCCCCN1CC(=O)N2[C@@H](C3CCCCC3)c3[nH]c4ccccc4c3C[C@H]2C1=O)NO` belongs 62.7%; to `C(/C=C/c1ccccc1)=Nc1ccc(CCc2ccc(N=C/C=C/c3ccccc3)cc2)cc1`, 71.7%; to `Cc1c2ccccc2nc2c1ccc1cccnc12`, 65.1%.
For the molecule `Cc1ncc(C(=O)Nc2ccc(CN3CCN(C)CC3)c(C(F)(F)F)c2)cc1C#Cc1cnc(N)c2cnccc12`, the growth was 41.7%.
